The campaign covered roughly 340,000 compounds. About 530 (0.16%) were called active. Another 2% or so got no clear call; they are omitted. The list comes from a sample in which actives are over-represented; it also holds similar structures and randomly drawn compounds. Unmarked numbers belong to inactive results. Cut-off read from the data, not from the text of the source: active = activity change below about -80%; inconclusive = between about -30% and that limit; inactive = weaker than that.
Experiment: Small Molecules that selectively kill Giardia lamblia: qHTS;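 note: parasites exposed to compound for two days anaerobically before the ATP read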
Details: Giardia lamblia trophozoite viability; at 7.66 µM; stronger effect = lower value
Description: Giardia lamblia is a human pathogen afflicting impoverished nations, and the most common cause of outbreaks of diarrhea in the United States. Giardia has been classified by the CDC as a category B bioterrorism organism. The favored anti giardiasis drugs in the US are metronidazole or tinidazole, compounds that have undesirable side effects. Moreover, increasing resistance to drug regimes and recurrence are a concern. It is thus clear that alternative drug treatments are needed.
In a collaboration between the University of Maryland, College Park and the NIH Chemical Genomics Center, a bioluminescence Giardia viability assay based on the trophozoites' ATP content was developed. This assay is suitable for high throughput screening, and miniaturized the assay for compound screening in 1536-well plates. The goal of the project is to screen the Molecular Libraries Small Molecule Repository (MLSMR) for compounds that selectively kill Giardia trophozoites.
NIH Chemical Genomics Center [NCGC]
NIH Molecular Libraries Probe Centers Network [MLPCN]
Assay Submitter (PI): Osnat Herzberg, University of Maryland, College Park, MD.
1. Dispense 2 ul/well media
2. Dispense 23 nl/well compounds
3. Dispense 4 ul/well Giardia trophozoites at a concentration of 100 cells/well
4. Incubate 48 hrs at 37 deg C anaerobically
5. Dispense 4 ul/well ATPLite 1-Step Luminescence assay kit
6. Incubate 15-30 min at room temperature
7. Read luminescence signal on ViewLux plate reader
% is set by controls: 0 for no effect and ±100 for the full control effect.

Compound | activity change
COc1cc([C@@H]2c3cc4c(cc3[C@H](OC(C)=O)[C@H]3COC(=O)[C@H]23)OCO4)cc(OC)c1OC | -7.09%
CCN(CC)c1ccc([N+](=O)[O-])c2cccnc12 | -13.7%
CO[C@H]1[C@@H](O)[C@@H](C)O[C@H](O[C@H]2[C@H](Oc3cccc4c(O)c5c(=O)oc6ccc(C)c7c(=O)oc(c34)c5c67)O[C@H](C)[C@H](O)[C@@H]2O)[C@@H]1O | 0.803%
CN(c1ccccc1)c1ccc([N+](=O)[O-])c2nonc12 | -83.4% (active)
O=P1(Oc2ccccc2)CC(O)C(O)C(COCc2ccccc2)O1 (stereo not given) | 11%

Reference: PubChem BioAssay AID540267 (National Center for Advancing Translational Sciences (NCATS), 2011)
